# Measured values: ChEMBL document CHEMBL3433997, “St. Jude Leishmania screening dataset” (2016)
# “And” between values parts separate entries of the source, which are not always exact repeats. Equal entries are not always repeated.
# Biological target: Glucose transporter (Leishmania mexicana) (UniProt O61059)
# Assay: ST_JUDE_LEISH: Cytotoxicity at 2uM final concentration against transgenic Leishmania Mexicana promastigotes LmGT2 that are glucose transport deficient and complemented with the L. Mexicana glucose transporter 2. Activity is measured by DNA content using SYBR green in vitro
# Type: functional
row,Compound,inhibition
1,CN1CCC(NCc2ccc(-c3ccc(S(=O)(=O)NC4CCC4)s3)cc2)CC1,0.74%
2,Cc1cc(O)c(-c2ccc(OCc3ccc(Cl)cc3)cc2)c(C)n1,-0.29%
3,COc1cc(Cc2cnc(N)nc2N)c2c(c1OC)OC(C)C=C2 (stereo not drawn),2.25%
4,C#C[C@H]1O[C@@H](n2cnc3c(Nc4cc(Br)cc(C(F)(F)F)c4)ncnc32)[C@H](O)[C@@H]1O,2.53%
5,CCNc1cc(CC)nc(Nc2ccc(C)cc2)n1,17.9%
6,COc1ccc2nccc([C@@H](O)CN3CCC(NC(=O)C(=Cc4ccc(Cl)cc4Cl)c4ccc(-c5ccccc5)cc4)CC3)c2c1,4.7%
7,COc1cc(Cc2cnc(N)nc2N)cc(OC)c1OCCNC(=O)[C@@H](N)CCC(=O)O,0.12%
8,O=C(NC1CCC(CCN2Cc3cccc(F)c3C2)CC1)c1cccc(-c2cccnc2)c1 (stereo not drawn),-1.89%
9,O=C(Nc1cccc(-c2cccc(-c3nc4ccccc4[nH]3)c2)c1)NC1CC1c1ccccc1 (stereo not drawn),5.79% and 7.12%
10,O=C(/C=C/c1cc([N+](=O)[O-])ccc1Cl)N1CCC(CCN2CCC(c3c[nH]c4ccccc34)CC2)CC1,0.76%
11,CN1CC[C@@H](Oc2cc(C(=O)NCc3ccc(Cl)c(Cl)c3)ccc2C(F)(F)F)C1,0.48%
12,CN(C)CCN(C)Cc1ccc(-c2ccc3c(Nc4ccc(Oc5ccccn5)cc4)ccnc3c2)o1,-2.18%
13,CC(=O)Nc1nnc(SCc2c(C)cc(C(C)(C)C)cc2C)s1,1.06%
14,O=S(=O)(Nc1ccc2nccc(N3CCNCC3)c2c1)c1ccc2c(Cl)cccc2c1,-0.37%
15,COc1ccc(Oc2ccc(-c3c(C)[nH]c(C)c(Cl)c3=O)cc2)cc1,2.72%
16,Cc1cc(C)cc(OCC(O)CN(Cc2cc(Cl)cc(Cl)c2)C(=O)Nc2ccccc2Cl)c1 (stereo not drawn),-7.19%
17,CCNc1cc(C(=O)N[C@@H](Cc2ccccc2)[C@H](O)CN[C@@H]2CCc3ccccc32)cc(N2CCCC2=O)c1,2.15%
18,C=C[C@]1(C)C[C@@H](OC(=O)NC(=O)CCCS(=O)(=O)c2nnc(C)s2)[C@]2(C)[C@H](C)CC[C@]3(CCC(=O)[C@H]32)[C@@H](C)[C@@H]1O,6.8%
19,CCn1c(SC)nnc1C1CCCN(CC(=O)Nc2nc3ccc(OC)cc3s2)C1 (stereo not drawn),0.77%
20,Cc1nnsc1C(=O)Nc1cccc(-c2csc(-c3nc4ccccc4[nH]3)c2)c1,1.45%
21,O=S(=O)(c1cc(Cl)c(Cl)cc1Cl)N1CCCCC(c2ccc(C(F)(F)F)cc2)=N1,0.91%
22,COc1ccc2nccc([C@H](O)CN3CCC(NCc4ccc5c(c4C)OCCO5)CC3)c2n1,69.1%
23,Nc1nccc2ccc(-c3ccc4nccn4c3)cc12,4.92%
